Measurements published in PubChem BioAssay (NCATS).
Records with an inconclusive call do not appear. A call without a number means that no potency is given here. The source made the active and inactive calls. The call rests on the fitted dose curve; in most records, active means well fitted inhibition curve with a large enough effect; inconclusive means small, poorly fitted or top-dose-only effect; inactive means no such curve, though single readings can be large or run the other way.
Potency means the concentration at half of the fitted maximal effect.

The compounds below were run against Cytochrome P450 3A7 (Homo sapiens) (UniProt P24462) (assay: Cytochrome P450 family 3 subfamily A member 7 (CYP3A7) small molecule antagonists: luciferase biochemical qHTS assay (AID 1963596; further: nearly all actives have a fitted effect of over 40% in size)). Details: P450-Glo CYP3A7 enzyme luminescence, 1 h; series mostly up to 57.4 µM.
Cytochrome P450 3A7 (Homo sapiens), sequence (P24462 whole entry, looked up): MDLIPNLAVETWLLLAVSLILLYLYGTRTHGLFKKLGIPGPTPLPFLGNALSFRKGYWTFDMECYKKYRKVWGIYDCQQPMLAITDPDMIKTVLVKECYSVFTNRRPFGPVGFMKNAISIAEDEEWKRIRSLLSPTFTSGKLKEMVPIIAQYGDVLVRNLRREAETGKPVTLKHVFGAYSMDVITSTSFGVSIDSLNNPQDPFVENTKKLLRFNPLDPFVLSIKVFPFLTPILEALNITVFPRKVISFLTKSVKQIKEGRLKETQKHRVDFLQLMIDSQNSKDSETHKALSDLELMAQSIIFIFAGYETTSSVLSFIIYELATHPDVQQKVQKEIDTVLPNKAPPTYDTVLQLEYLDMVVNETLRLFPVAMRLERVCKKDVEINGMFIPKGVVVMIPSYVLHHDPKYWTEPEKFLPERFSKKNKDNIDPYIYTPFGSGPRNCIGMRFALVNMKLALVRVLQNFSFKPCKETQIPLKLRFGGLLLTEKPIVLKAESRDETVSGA
How it was run: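 Biochemical CYP3A7 activity measured with P450-Glo system: luciferin formed from proluciferin substrate in NADPH-driven reaction (1 h, room temperature) after 10 min compound preincubation. Signal in relative luminescence units.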
`NC(=O)C(CCC(F)(F)F)N(Cc1ccc(-c2ncon2)cc1F)S(=O)(=O)c1ccc(Cl)cc1` (centres undefined) was tested, and the Potency was “inactive”. For `CCN(CC)C(=O)c1cccnc1`, the Potency was “inactive”. For `N[C@@H]1CCCCN(c2c(F)cc3c(=O)c(C(=O)O)cn(C4CC4)c3c2Cl)C1`, the Potency was “inactive”. For `CC(C)[C@H]1CC[C@H](C)C[C@H]1O`, the Potency was “inactive”. `CC(=O)Nc1nc2c(Oc3cc(-c4ccc(C(F)(F)F)cc4)ncn3)cccc2s1` was tested, and the Potency was 26.8 µM (active). For `COC(=O)c1ccc(C2C=C(c3ccc(Cl)cc3)Nc3nc4ccccc4n32)cc1` (centres undefined), the Potency was “inactive”. With `CC(=O)Nc1ccc(C)cc1-c1nc2ccccc2n(CC(=O)Nc2cc(Cl)ccc2C)c1=O` the Potency was “inactive”. With `C[C@@H](C(=O)O)c1ccc(-c2ccccc2)c(F)c1` the Potency was “inactive”. `CC1(C)S[C@@H]2[C@H](NC(=O)[C@H](N)c3ccccc3)C(=O)N2[C@H]1C(=O)O` was tested, and the Potency was “inactive”. `CCCCC(CC)COC(=O)CC(C(=O)OCC(CC)CCCC)S(=O)(=O)O` (centres undefined) was tested, and the Potency was “inactive”. For `CCCC(CCC)C(N)=O`, the Potency was “inactive”. With `COc1ccc(C(=O)Nc2ccc3oc(-c4ccc(OC)cc4)nc3c2)cc1` the Potency was “inactive”. `COc1ccccc1C(=O)Nc1cccc(NC(=O)c2cccc(C)c2)c1` was tested, and the Potency was “inactive”. `FCOC(C(F)(F)F)C(F)(F)F` was tested, and the Potency was “inactive”. For `O=S(=O)(O)Oc1ccc(C(c2ccc(OS(=O)(=O)O)cc2)c2ccccn2)cc1`, the Potency was “inactive”. In the case of `CCOC(=O)c1ccc(NC(=O)c2cc(=O)c3ccc(C)c(C)c3o2)cc1`, the Potency is reported as “inactive”. For `COc1cc2nc(=NC(=O)c3cccnc3)n3c(c2cc1OC)NCC3`, the Potency was “inactive”. For `O=C(c1ccc(OC(F)F)c(C#Cc2ccccn2)c1)N1Cc2cccnc2C1`, the Potency was “inactive”. In the case of `CCCN(CCc1cccs1)[C@H]1CCc2c(O)cccc2C1`, the Potency is reported as “inactive”. For `CC1(C)CC1C(=O)NC(=CCCCCSCC(N)C(=O)O)C(=O)O` (centres undefined), the Potency was “inactive”. With `O=C(Nc1ccc(Br)cc1)c1cc(Br)c(Br)s1` the Potency was “inactive”. `C[N+]1(CC2COC(c3ccccc3)(c3ccccc3)O2)CCCCC1` (centres undefined) was tested, and the Potency was “inactive”. `CN(C)CCOC(c1ccc(Cl)cc1)c1ccccn1` (centres undefined) was tested, and the Potency was “inactive”. `Cc1cc(C(C)Nc2ccccc2C(=O)O)c2nc(N3CCOCC3)cc(=O)n2c1` (centres undefined) was tested, and the Potency was “inactive”. In the case of `Cc1noc(=O)c2ccc(NC(=O)C(O)(CC(C)(C)c3cccc4c3OCC4)C(F)(F)F)cc12` (centres undefined), the Potency is reported as “inactive”. With `COc1ccc(-c2nc(-c3ccc(-c4cccc(Cl)c4)o3)[nH]c2-c2ccc(OC)cc2)cc1` the Potency was “inactive”. For `Cc1c(C)c2c(c(C)c1OC(=O)CCC(=O)O)CC[C@@](C)(CCC[C@H](C)CCC[C@H](C)CCCC(C)C)O2`, the Potency was “inactive”. `CNc1ccc([N+](=O)[O-])cc1-n1cnc(-c2ccc(C(F)(F)F)cc2)c1` was tested, and the Potency was “inactive”. For `Cc1cc(NC(=O)Nc2ccc(F)c(F)c2)n(-c2ccccc2)n1`, the Potency was “inactive”. For `CCCN(CCN1CCN(c2ccccc2OC)CC1)C1CCc2ncsc2C1` (centres undefined), the Potency was “inactive”. In the case of `C[C@H](CCCC(C)(C)O)[C@H]1CC[C@H]2[C@@H]3CC=C4C[C@@H](O)CC[C@]4(C)[C@H]3CC[C@]12C`, the Potency is reported as “inactive”. In the case of `Fc1ccc(-c2c3cccc(C(F)(F)F)c3nn2Cc2ccc(F)cc2Cl)cc1`, the Potency is reported as “inactive”. With `CCc1ccc(CNC(=O)C2CCCN(c3nnc(C)c4c(C)n(-c5ccccc5)nc34)C2)cc1` (centres undefined) the Potency was 2.82 µM (active). `CC(=O)O[C@@H]1C(=O)O[C@@H]2[C@H]1OC(=O)[C@@H]2OC(C)=O` was tested, and the Potency was “inactive”. With `CC(=O)NC[C@H]1CN(c2ccc(N3CCN(C(=O)CO)CC3)c(F)c2)C(=O)O1` the Potency was “inactive”. For `O=C(O)CN(CC(=O)O)Cc1cc2c(-c3ccccc3C(=O)O)c3cc(CN(CC(=O)O)CC(=O)O)c(=O)cc-3oc2cc1O`, the Potency was “inactive”. For `Cc1ccc(CNC(=O)C2CCN(S(=O)(=O)c3c(C)noc3/C=C/c3ccccc3F)CC2)o1`, the Potency was “inactive”. `CCC[C@H](N[C@@H](C)C(=O)N1[C@H](C(=O)O)C[C@@H]2CCCC[C@@H]21)C(=O)OCC` was tested, and the Potency was “inactive”. In the case of `CCOC(=O)C1=C(O)c2ccccc2S(=O)(=O)N1C`, the Potency is reported as “inactive”.
